The nature of test [1]: rapamycin-like changes in RPL19A-GFP expression – cell-based, S. cerevisiae, multiplex flow cytometry, primary screen (AID 1862; in the data active = percent of DMSO control GFP below about 86%;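 also: lower values mimic rapamycin by blocking the RPL19A rise seen in DMSO cells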). Particulars: S. cerevisiae RPL19A-GFP strain, flow cytometry fluorescence, 3 h; at 10 µM; stronger effect = lower value. (In general: Flow cytometry measures light scatter and fluorescence of single cells or particles in a stream.)
Test [2] is described as follows: TOR pathway GLN3 branch reporter MEP2-GFP changes – S. cerevisiae, multiplex flow cytometry, primary screen (AID 1867;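 active = GFP response, as percent of the DMSO control, above the screen-wide mean plus 3 SD, about 139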;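 also: median GFP channel fluorescence of barcode-gated MEP2-GFP cells measured by flow cytometry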). As to conditions: S. cerevisiae MEP2-GFP strain, 3 h, at 10 µM, stronger effect = higher value, 100% means same as DMSO wells.
A short description of test [3]: TOR pathway RTG branch CIT2 reporter changes – S. cerevisiae, GFP fusion, multiplex flow cytometry, primary screen (AID 1870).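 Also: barcoded CIT2-GFP strain pooled with four other GFP strains with rapamycin as positive control; median GFP fluorescence per well over plate mean of DMSO wells so 100% = DMSO.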 As to conditions: S. cerevisiae CIT2-GFP expression, 3 h, at 10 µM, stronger effect = higher value.
Test [4] can be described thus: TOR pathway LAP4-GFP level changes – S. cerevisiae, multiplex flow cytometry, primary screen (AID 1873;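 active = GFP signal, as percent of the solvent control, above the screen mean plus 3 SD, about 149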). As to conditions: S. cerevisiae LAP4-GFP expression, 3 h, at 10 µM, stronger effect = higher value.
The nature of test [5]: yeast AGP1-GFP level changes, GLN3 branch – cell-based, multiplex flow cytometry, S. cerevisiae, primary screen (AID 1887;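 active = GFP signal above the screen-wide mean plus 3 SD, that is over about 124.5% of the solvent control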;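 also: AGP1-GFP fusion strain of S. cerevisiae within a five-strain barcoded multiplex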). Particulars: 3 h, at 10 µM, stronger effect = higher value.
Test [6] in a line: reduced mouse 2C T cell binding to pMHC/ICAM-1 vesicles – MLPCN validation set, flow cytometry, LFA-1/ICAM-1 modulator project, pilot screen (AID 2523;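 active = response below a set limit, under 55% cells CD8-positive and vesicle-bound, and CD8 cells' 90th-percentile brightness under 279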;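 as to vesicle binding response: mean PE anti-B7-1 fluorescence of CD8+ cells relative to row control; 100% = QL9-loaded vesicles with DMSO vehicle in the same plate row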). Particulars: 2C mouse CD8+ T cells, at 7 µM, stronger effect = lower value; double positive events: measured here: CD8+/vesicle+ event percentage.
For test [7], the target named is Integrin beta-1 (Homo sapiens) + Integrin alpha-4 (Homo sapiens) (UniProt P13612+P05556). The experiment in a line: alpha4beta1 integrin LIBS antibody binding reduction – U937 cells, HUTS-21 mAb, flow cytometry, validation set, VLA-4 allosteric modulator project, pilot screen (AID 2674;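 active = inhibition above 50%, about 3 SD of the validation set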;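 also: antibody binding induced by the VLA-4 ligand LDV present at three times its Kd; 0% = LDV ligand with antibody and no compound and 100% = antibody without LDV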). Particulars: HUTS-21 LIBS mAb binding, at 6.7 µM, stronger effect = higher value, binding induced by LDV ligand.
Integrin beta-1 (Homo sapiens) + Integrin alpha-4 (Homo sapiens), sequence (P05556 whole entry, looked up): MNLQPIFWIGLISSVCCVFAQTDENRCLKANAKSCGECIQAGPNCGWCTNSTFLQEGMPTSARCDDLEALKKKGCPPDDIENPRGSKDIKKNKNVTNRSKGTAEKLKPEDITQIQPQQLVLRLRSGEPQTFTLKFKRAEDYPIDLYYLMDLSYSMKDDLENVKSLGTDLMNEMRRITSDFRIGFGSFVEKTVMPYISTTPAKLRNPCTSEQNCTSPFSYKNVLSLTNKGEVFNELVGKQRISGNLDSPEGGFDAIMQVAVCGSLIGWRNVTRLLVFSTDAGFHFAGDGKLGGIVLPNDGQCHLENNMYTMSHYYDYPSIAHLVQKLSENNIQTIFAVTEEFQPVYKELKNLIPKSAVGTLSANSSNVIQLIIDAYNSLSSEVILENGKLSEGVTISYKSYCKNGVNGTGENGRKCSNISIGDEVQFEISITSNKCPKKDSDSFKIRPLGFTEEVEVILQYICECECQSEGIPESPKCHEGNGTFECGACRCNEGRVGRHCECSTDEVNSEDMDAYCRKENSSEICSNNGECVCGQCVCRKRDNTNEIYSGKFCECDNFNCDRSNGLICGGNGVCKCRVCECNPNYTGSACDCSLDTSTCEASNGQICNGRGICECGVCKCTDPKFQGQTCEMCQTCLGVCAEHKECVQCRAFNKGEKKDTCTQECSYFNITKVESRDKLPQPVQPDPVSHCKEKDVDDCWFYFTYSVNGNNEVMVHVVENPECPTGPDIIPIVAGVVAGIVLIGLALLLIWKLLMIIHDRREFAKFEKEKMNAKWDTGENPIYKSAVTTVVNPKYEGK
Integrin beta-1 (Homo sapiens) + Integrin alpha-4 (Homo sapiens), sequence (P13612 whole entry, looked up): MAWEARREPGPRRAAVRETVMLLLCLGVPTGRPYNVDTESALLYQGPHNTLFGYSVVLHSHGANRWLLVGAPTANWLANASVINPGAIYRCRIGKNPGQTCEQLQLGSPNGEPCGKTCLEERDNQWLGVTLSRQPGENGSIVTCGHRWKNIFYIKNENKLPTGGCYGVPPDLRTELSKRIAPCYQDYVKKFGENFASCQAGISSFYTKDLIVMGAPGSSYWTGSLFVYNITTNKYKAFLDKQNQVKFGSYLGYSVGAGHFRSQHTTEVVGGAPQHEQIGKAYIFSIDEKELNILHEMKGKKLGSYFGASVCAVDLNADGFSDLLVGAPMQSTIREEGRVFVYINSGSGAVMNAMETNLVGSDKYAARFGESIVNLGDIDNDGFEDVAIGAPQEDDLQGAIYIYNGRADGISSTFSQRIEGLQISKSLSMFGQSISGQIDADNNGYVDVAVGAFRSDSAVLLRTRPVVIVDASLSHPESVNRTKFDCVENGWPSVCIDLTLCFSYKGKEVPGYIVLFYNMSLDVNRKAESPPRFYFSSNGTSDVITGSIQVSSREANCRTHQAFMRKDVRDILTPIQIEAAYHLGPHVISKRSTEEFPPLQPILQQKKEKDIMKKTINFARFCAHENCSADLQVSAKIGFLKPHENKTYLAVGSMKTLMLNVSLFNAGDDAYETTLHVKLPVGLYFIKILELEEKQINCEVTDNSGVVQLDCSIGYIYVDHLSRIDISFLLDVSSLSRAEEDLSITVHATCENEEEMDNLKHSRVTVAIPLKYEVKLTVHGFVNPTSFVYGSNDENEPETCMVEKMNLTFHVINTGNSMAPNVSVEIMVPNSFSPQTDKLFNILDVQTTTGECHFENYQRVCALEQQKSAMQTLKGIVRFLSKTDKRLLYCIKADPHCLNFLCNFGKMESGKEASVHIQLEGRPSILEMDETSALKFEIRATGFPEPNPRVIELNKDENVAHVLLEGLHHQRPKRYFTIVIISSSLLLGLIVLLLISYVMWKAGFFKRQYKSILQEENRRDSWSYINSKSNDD

Test [8] can be described thus: calorie-restriction mimetic ROS inhibitors, yeast – validation compound set, pilot screen (AID 2706;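 active = superoxide response below 65% of plate, a cut near 3 SD across the whole screen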;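 also: yeast exposed to compound for one week at 30 degrees C before staining; 100% = mean of all compound wells on the same plate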). As to conditions: S. cerevisiae aging, superoxide DHE fluorescence; at 10 µM; stronger effect = lower value.
The target in test [9] is Beta-adrenergic receptor kinase 1 (Homo sapiens) (UniProt P25098). The experiment in a line: GRK2 binders displacing RNA aptamer, biochemical, validation, human GRK2, bead flow cytometry (AID 488806;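 active = aptamer binding inhibition above 30%, about 3 SD of noise from non-fluorescent compounds; inactive = inhibition at or below 30%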). As to conditions: bead-bound GRK2, FAM-aptamer displacement, at 10 µM, stronger effect = higher value.
Beta-adrenergic receptor kinase 1 (Homo sapiens), sequence (P25098 whole entry, looked up): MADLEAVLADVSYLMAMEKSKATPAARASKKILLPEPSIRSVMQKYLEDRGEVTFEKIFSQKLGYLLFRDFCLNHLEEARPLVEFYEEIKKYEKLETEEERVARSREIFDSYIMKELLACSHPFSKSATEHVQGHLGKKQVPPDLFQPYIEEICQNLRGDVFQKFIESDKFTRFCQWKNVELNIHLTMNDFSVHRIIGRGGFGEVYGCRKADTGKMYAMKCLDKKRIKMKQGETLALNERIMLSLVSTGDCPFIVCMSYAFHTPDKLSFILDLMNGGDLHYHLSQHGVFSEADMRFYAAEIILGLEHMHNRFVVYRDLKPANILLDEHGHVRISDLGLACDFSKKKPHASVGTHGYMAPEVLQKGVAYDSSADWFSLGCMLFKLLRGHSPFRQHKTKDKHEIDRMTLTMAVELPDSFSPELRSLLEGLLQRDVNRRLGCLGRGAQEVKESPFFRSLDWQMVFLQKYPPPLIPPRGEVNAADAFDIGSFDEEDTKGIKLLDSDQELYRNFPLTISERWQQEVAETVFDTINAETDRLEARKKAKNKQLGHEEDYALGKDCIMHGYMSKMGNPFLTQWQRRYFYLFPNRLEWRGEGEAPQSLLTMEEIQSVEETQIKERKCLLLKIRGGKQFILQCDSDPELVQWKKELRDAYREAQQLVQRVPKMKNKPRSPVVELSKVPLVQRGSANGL
For test [10], the target named is Beta-2 adrenergic receptor (Homo sapiens) (UniProt P07550). Put plainly: agonist-induced loss of surface beta2AR – cell-based, FAP fluorogen, flow cytometry, validation set, pilot screen (AID 504459;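 active = percent response above 42, roughly 3 SD of non-fluorescent test compounds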;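 also: agonist-driven loss of surface beta2AR via internalization measured by FAP dye flow cytometry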). As to conditions: Am2.2-beta2AR cells, at 10 µM, stronger effect = higher value.
Beta-2 adrenergic receptor (Homo sapiens), sequence (P07550 whole entry, looked up): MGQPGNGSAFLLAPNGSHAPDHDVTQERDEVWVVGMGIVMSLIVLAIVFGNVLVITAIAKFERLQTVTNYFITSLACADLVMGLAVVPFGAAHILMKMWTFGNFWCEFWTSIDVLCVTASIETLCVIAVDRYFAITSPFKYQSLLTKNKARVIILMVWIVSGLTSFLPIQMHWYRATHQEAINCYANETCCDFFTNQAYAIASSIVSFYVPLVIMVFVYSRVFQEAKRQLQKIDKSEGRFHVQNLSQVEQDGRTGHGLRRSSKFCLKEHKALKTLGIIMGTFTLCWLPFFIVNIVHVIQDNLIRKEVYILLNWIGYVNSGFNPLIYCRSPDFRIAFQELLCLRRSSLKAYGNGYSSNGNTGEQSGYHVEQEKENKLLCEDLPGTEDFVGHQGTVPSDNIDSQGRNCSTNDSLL
For test [11], the target named is AP-2 complex subunit beta (Homo sapiens) (UniProt P63010). Put plainly: beta-arrestin/AP2 interaction blockers – biochemical, validation set, GST-AP2 beads, flow cytometry, pilot screen (AID 504541;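 active = inhibition above 54%, about 3 SD of non-fluorescent compounds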;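 also: AP2 carries R879A mutation and is captured from E. coli lysate; bead-bound FITC arrestin peptide fluorescence measuring arrestin peptide binding to AP2; 0% = DMSO wells and 100% = excess unlabeled arrestin peptide control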). Particulars: FITC arrestin peptide, at 10 µM, stronger effect = higher value, AP2 beta2 appendage fragment, R879A mutant.
AP-2 complex subunit beta (Homo sapiens), sequence (P63010 whole entry, looked up, the tested form may be a part, one chain of several): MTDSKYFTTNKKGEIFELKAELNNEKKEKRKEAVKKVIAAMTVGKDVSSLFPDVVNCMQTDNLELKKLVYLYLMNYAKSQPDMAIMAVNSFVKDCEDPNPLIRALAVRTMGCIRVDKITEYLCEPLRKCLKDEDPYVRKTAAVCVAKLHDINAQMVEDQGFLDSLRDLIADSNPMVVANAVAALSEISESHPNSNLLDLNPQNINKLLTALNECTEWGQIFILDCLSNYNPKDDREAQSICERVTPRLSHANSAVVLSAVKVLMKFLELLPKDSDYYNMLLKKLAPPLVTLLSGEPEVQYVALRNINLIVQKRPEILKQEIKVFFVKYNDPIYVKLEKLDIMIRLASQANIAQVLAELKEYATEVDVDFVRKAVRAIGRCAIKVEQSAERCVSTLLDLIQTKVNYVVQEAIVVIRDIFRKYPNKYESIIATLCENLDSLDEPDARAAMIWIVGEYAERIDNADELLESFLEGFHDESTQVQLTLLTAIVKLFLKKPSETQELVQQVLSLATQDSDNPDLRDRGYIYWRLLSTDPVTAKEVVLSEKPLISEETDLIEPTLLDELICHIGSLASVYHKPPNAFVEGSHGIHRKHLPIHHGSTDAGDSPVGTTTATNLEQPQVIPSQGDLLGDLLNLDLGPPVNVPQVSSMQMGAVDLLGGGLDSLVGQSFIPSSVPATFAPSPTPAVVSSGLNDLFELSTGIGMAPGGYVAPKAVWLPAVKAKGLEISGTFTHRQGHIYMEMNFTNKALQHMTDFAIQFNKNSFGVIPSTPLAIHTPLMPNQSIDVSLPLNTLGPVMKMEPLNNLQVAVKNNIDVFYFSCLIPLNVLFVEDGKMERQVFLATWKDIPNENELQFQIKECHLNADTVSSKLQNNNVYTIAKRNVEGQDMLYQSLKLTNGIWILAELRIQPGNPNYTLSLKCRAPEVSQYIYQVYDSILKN
Test [12] in a line: cytosolic pH regulators acting via V-ATPase – S. cerevisiae, pHLuorin, HTS validation (AID 504600; in the data active = response above about 15%;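 also: plate controls were DMSO for no effect and reference compound for full effect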). Particulars: V-ATPase proton transport, at 10 µM, stronger effect = higher value.
Test [13] relates to anti-desmoglein-3 scFv antibody binding to human DSG3. The experiment in a line: blockers of pathogenic pemphigus antibody–desmoglein-3 binding – biochemical, validation compound set, bead-based, flow cytometry, pilot screen (AID 588368;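 active = binding below the plate cutoff, the plate median minus 3 SD, with a reading above zero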;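 also: signal is the median channel fluorescence of bead-bound GFP antibody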). Particulars: Protein G beads, DSG3-Fc, scFv-GFP binding, at 10 µM, stronger effect = lower value.
A short description of test [14]: Nile Red efflux blockade in pump-expressing yeast – validation compound set, multiplex, phenotypic, pilot screen (AID 588506;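 active = efflux inhibition above 0.42, the validation set average plus 4 SD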;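 also: Nile Red retained in cells so higher fluorescence means more efflux inhibition; 0 = negative control wells and 1 = enniatin B 25 µM full block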). Particulars: S. cerevisiae pump-expressing triplex, Nile Red efflux flow cytometry; at 10 µM; stronger effect = higher value; the pumps come from Candida albicans.
Test [15] has as its target ATP-binding cassette sub-family B member 6 (Homo sapiens) (UniProt Q9NP58). The experiment in a line: blockers of ABCB6-driven porphyrin uptake – K562-ABCB6 cells, flow cytometry, validation set, pilot screen (AID 588550;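 active = inhibition above the screen-wide mean plus 3 SD, about 51%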;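 also: 0% = DMSO wells and 100% = benzethonium chloride 70 µM positive control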). As to conditions: K562-ABCB6 porphyrin accumulation, 1 h, at 10 µM, stronger effect = higher value.
Test [16] is described as follows: AML differentiation inducers, ER-HoxA9 marrow cells – cell-based, GFP/MAC1 double positive, flow cytometry, validation set, primary screen (AID 588685;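 active = differentiation response of at least 50%, scaled between solvent and reference control, from cells with both markers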;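 also: compound exposure lasts four days before antibody staining and flow analysis; 0% = DMSO wells and 100% = 5 µM fulvestrant positive control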). Particulars: stronger effect = higher value, normalized: vehicle 0, fulvestrant 100.

Each structure is given as a SMILES string. Records with an inconclusive call do not appear. Activity calls are given as the source filed them.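 The calls were made as follows, unless noted: active = percent response above a set limit, the screen-wide mean plus 3 SD (cut at about 130% in these data); inactive = the rest.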

ATP-binding cassette sub-family B member 6 (Homo sapiens), sequence (Q9NP58 whole entry, looked up): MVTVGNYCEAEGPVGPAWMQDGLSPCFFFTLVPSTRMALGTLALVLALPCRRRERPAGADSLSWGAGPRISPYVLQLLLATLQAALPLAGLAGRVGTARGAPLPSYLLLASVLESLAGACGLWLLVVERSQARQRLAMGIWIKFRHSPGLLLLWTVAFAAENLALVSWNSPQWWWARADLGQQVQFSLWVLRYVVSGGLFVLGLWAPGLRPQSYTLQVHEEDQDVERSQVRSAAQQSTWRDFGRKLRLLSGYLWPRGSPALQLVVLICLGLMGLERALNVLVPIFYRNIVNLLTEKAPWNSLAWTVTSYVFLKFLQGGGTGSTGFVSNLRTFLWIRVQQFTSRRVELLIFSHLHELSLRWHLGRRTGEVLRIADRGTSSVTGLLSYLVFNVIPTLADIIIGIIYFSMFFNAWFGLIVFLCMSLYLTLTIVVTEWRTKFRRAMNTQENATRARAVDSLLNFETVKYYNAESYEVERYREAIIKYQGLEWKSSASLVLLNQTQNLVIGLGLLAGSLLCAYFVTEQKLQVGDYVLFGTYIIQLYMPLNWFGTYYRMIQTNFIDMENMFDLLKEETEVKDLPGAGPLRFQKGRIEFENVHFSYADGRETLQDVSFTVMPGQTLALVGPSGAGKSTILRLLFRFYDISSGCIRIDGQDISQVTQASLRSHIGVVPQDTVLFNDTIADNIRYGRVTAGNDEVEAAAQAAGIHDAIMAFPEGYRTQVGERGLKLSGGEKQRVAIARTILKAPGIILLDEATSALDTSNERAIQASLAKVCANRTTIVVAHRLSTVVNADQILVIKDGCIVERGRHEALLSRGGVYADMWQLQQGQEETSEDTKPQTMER

One may read the inhibition as the change of the read-out against control, counted positive when it falls. For the molecule `O=C(CNC(=O)OCc1ccccc1)Oc1cc2oc(=O)cc(-c3ccccc3)c2cc1Cl`, the percent of DMSO control GFP in test [1] was 97.5% (inactive). For the same molecule, the GFP response vs DMSO in test [2] and in [4] was 107% (inactive) each time. Besides, the percent response of DMSO control in [3] was 111% (inactive). Besides, the GFP response, % of DMSO in [5] is 71.1% (inactive). The molecule also showed a double positive events in test [6] of 61.1%. In [6], the vesicle binding response is 423% (inactive). The inhibition in [7] is -0.27% (inactive); in [11] it was 12.8% (inactive); in test [15], 1% (inactive). In addition, in test [8], the superoxide response (% of plate) is 207% (inactive). Moreover, in [9], the aptamer binding inhibition was 8% (inactive). Further, the figures for the response in [10] and in [12] were -13.2% (inactive) and -27.5% (inactive), respectively. For the same molecule, the binding (% of control) in [13] is 103% (inactive). Besides, the efflux inhibition (fraction of control) in test [14] was -0.09 (inactive). Further, in test [16], the differentiation response was -4% (inactive).

Regarding `COc1ccc(CNC(=O)C2CCCN2C)cc1OC` (stereo not given), in [1], the percent of DMSO control GFP is 98.8% (inactive). Besides, the results for the GFP response vs DMSO in test [2] and in test [4] were 99.7% (inactive) and 92.6% (inactive), respectively. For the same molecule, in test [3], the percent response of DMSO control is 101% (inactive). In addition, in test [5], the GFP response, % of DMSO is 96.7% (inactive). Moreover, the double positive events in test [6] amounted to 62%. In addition, the vesicle binding response in [6] was 141% (inactive). Also, the results for the inhibition in test [7], in [11] and in test [15] were 1.59% (inactive), -3.62% (inactive) and -5% (inactive), respectively. The superoxide response (% of plate) in test [8] is 87.7% (inactive). Moreover, the aptamer binding inhibition in test [9] is -2% (inactive). The response in test [10] is 7.42% (inactive); in test [12] it was -0.65% (inactive). The binding (% of control) in test [13] was 104% (inactive). The efflux inhibition (fraction of control) in test [14] was -0.29 (inactive). Further, in [16], the differentiation response was -7.5% (inactive).

Turning to `CCC(=O)O[C@]1(C(=O)CCl)[C@@H](C)C[C@H]2[C@@H]3CCC4=CC(=O)C=C[C@]4(C)[C@@]3(F)[C@@H](O)C[C@@]21C`, the percent of DMSO control GFP in [1] is 99.8% (inactive). For the same molecule, the GFP response vs DMSO in test [2] was 103% (inactive); in [4], 91.5% (inactive). Besides, the percent response of DMSO control in test [3] is 106% (inactive). Further, the GFP response, % of DMSO in test [5] was 106% (inactive). Moreover, the double positive events in test [6] stood at 64.6%. In addition, the vesicle binding response in test [6] is 228% (inactive). In addition, the figures for the inhibition in test [7], in test [11] and in [15] were -9.13% (inactive), 3.88% (inactive) and -10% (inactive), respectively. The superoxide response (% of plate) in test [8] is 120% (inactive). Further, the aptamer binding inhibition in test [9] is 4% (inactive). The values for the response in [10] and in test [12] were 11.3% (inactive) and -2.3% (inactive), respectively. In addition, the binding (% of control) in test [13] is 97.9% (inactive). Further, in test [14], the efflux inhibition (fraction of control) was 1.03 (active). Besides, the differentiation response in test [16] was -13.3% (inactive).

With `CCCCCC(=O)O[C@]1(C(C)=O)CC[C@H]2[C@@H]3CCC4=CC(=O)CC[C@]4(C)[C@H]3CC[C@@]21C`, in [1], the percent of DMSO control GFP was 98.9% (inactive). Further, the GFP response vs DMSO in [2] was 95.6% (inactive); in test [4], 108% (inactive). Besides, in [3], the percent response of DMSO control is 94.5% (inactive). Besides, the GFP response, % of DMSO in [5] is 98.1% (inactive). The same molecule showed a double positive events in test [6] of 60%. Besides, the vesicle binding response in test [6] is 153% (inactive). Moreover, the values for the inhibition in [7], in test [11] and in [15] were -17.2% (inactive), 18.3% (inactive) and 2% (inactive), respectively. Also, the superoxide response (% of plate) in test [8] was 105% (inactive). Moreover, the aptamer binding inhibition in test [9] is 0% (inactive). The response in test [10] is 6.12% (inactive); in [12], -0.4% (inactive). For the same molecule, the binding (% of control) in test [13] is 105% (inactive). Also, the efflux inhibition (fraction of control) in test [14] was -0.155 (inactive). Further, the differentiation response in test [16] is -0.18% (inactive).

Turning to `CC12CCCCN1CCCc1c2[nH]c2ccccc12` (stereo not given), the percent of DMSO control GFP in [1] was 99.6% (inactive). Moreover, the GFP response vs DMSO in [2] is 105% (inactive); in test [4] it was 82.8% (inactive). In addition, the percent response of DMSO control in [3] is 115% (inactive). In test [5], the GFP response, % of DMSO is 99.5% (inactive). The molecule further returned a double positive events in test [6] of 61.3%. Besides, the vesicle binding response in test [6] was 149% (inactive). In addition, the values for the inhibition in [7], in test [11] and in [15] were -22.2% (inactive), 3.51% (inactive) and -49% (inactive), respectively. In [8], the superoxide response (% of plate) was 99.9% (inactive). For the same molecule, the aptamer binding inhibition in test [9] was -6% (inactive). In addition, the response in test [10] was 8.33% (inactive); in test [12] it was 0.15% (inactive). In [13], the binding (% of control) was 112% (inactive). The efflux inhibition (fraction of control) in [14] is -0.2 (inactive). For the same molecule, the differentiation response in [16] is 11% (inactive).

Source of the values: PubChem BioAssay.
